Source: PubChem (Buhrlage Lab, Dana-Farber Cancer Institute and Novartis Institutes for BioMedical Research (Cambridge, Mass))
USP28 inh – inhibitors of human USP28 deubiquitinase | inhibition, % at 25 µM | Q96RU2 | purified USP28, Ub-rhodamine cleavage fluorescence, 30 min | 47,000 compounds, 3% hits
USP17 inh – inhibitors of human USP17 deubiquitinase | inhibition, % at 50 µM | A8MUK1 | purified USP17, Ub-rhodamine cleavage fluorescence, 3 h | 47,000 compounds, 6.5% hits | AID 1645855
USP30 inh – human USP30 deubiquitinase inhibition. inhibition, % at 25 µM. 47,000 compounds, 5.3% hits. purified USP30, Ub-rhodamine cleavage fluorescence. Q70CQ3
Target sequence (Q70CQ3 whole entry, looked up): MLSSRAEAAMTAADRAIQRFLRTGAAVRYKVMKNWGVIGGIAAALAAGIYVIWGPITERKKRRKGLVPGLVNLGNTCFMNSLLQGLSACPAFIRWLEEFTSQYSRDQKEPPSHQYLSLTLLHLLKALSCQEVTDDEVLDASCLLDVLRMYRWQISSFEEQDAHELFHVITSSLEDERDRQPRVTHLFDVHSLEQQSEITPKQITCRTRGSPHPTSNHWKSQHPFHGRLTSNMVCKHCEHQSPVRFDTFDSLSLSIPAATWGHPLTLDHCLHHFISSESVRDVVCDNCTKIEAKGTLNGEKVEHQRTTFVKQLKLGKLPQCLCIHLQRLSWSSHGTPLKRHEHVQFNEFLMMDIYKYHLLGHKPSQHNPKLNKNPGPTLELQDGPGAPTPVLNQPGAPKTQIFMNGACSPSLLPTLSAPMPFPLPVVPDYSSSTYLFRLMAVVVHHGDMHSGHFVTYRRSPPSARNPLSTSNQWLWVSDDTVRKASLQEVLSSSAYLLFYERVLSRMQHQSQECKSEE
Each line names hits and unclear results; the compound was inactive in the other large screens. An excerpt weighted towards active compounds, which were near 11% of everything screened. Cut-off read from the data, not from the text of the source: active = inhibition above about 30%; inactive = the rest.

Cc1cc(C(F)(F)F)n(-c2ccc(NC(=O)Nc3cccc(C(F)(F)F)c3)cc2)n1	USP28 inh 43, USP17 inh 39
Cc1ccc(Cn2nc(C)cc2C(=O)Nc2cccc(C(F)(F)F)c2)cc1	none
O=C1NC2(CCc3ccccc31)CCN(Cc1ccccc1)C2 (stereo not drawn)	none
O=C(NC(Cc1ccccc1)c1nc2ccccc2[nH]1)c1ccccn1 (stereo not drawn)	USP28 inh 57
COc1ccc(S(=O)(=O)NCCC(=O)N2CCCC(c3nnc4ccccn34)C2)cc1 (stereo not drawn)	none
Cc1cccc2sc(NC(=O)C3CC(=O)N(c4ccc(F)cc4)C3)nc12 (stereo not drawn)	none
Cn1c(=O)c2ccc(C3CCN(C(=O)C4CCCC4)C3)nc2n(C)c1=O (stereo not drawn)	none
COCCOc1cccc(CN2CCCC(c3nnc4n3CCNCC4)C2)c1 (stereo not drawn)	none
Cc1nccc(C(=O)N2[C@@H](c3ccccc3)C[C@@]3(C)[C@H](O)[C@H](O)CCC[C@@H]23)n1	none
COc1ccc(NCc2cc(=O)[nH]c3ccccc23)cc1	USP30 inh 37
COC(=O)CNC(=O)c1cnc(Nc2ccccc2OC)c2ccccc12	USP17 inh 31
CCCCCCCCCC(CCCCCCCCCC(=O)O)O[C@H]1O[C@@H](COC(C)=O)[C@H](O)[C@@H](O)[C@H]1OC(=O)CC(=O)O (stereo partly drawn)	USP28 inh 40.6, USP17 inh 41.8, USP30 inh 52.8
Fc1ccc(Cc2nc(-c3ccn4cnnc4c3)no2)cc1	USP28 inh 36
Cc1ccc(S(=O)(=O)N2CCN3C(=O)[C@@H](Cc4ccccc4)N(C)C(=O)[C@@H]3C2)cc1	USP30 inh 31
O=C(CN1C(=O)COc2ccc(Cl)cc21)Nc1cccc2ncccc12	USP17 inh 60.0
COc1ccc(Cn2cccc(-c3nc(C4CC4)no3)c2=O)cc1F	USP28 inh 30.8
Cc1cccc(N2CCN(S(=O)(=O)c3cc4n(c3)CCCNC4=O)CC2)c1	none
Cc1sc(NC(=O)C2CCCC2)nc1-c1ccc2c(c1)CCN2C(=O)C1CCCCC1	none
O=c1ccc(-c2noc(Cc3cccc(C(F)(F)F)c3)n2)c[nH]1	USP28 inh 48
CCCC(C)NC(=O)c1ccccc1-c1ccc(C(F)(F)F)cc1 (stereo not drawn)	none
CCOc1ccc2[nH]c3c(=O)n(CCC4=CCCCC4)cnc3c2c1	none (no result: USP17 inh)
N#Cc1ccc(NC(=O)c2cccc(OCc3ccccc3)c2)cc1	none
O=C(Cc1ccc(Cl)c(Cl)c1)Nc1cccc2ncccc12	none
Cc1nn2c(nnc3c(=O)n(-c4ccccn4)ccc32)c1-c1cccc(Cl)c1	none
Cc1c(C(=O)Nc2ccc(F)cc2F)nnn1-c1ccccc1	none
CCOC(=O)c1ccc(Nc2nnc(C)c(=O)[nH]2)cc1	none
O=S1(=O)c2ccccc2O[C@H]2CCN(Cc3ccccc3)CC[C@@H]2N1Cc1cccnc1	none
Cn1nccc1-c1cccc(-c2noc(-c3ccc(F)cc3)n2)c1	none
CC1(C)c2ccccc2-n2c1c(Cl)c(O)c(-c1ccccc1)c2=O	none
CC(Oc1nncc2ccccc12)C(=O)Nc1ccc(Cl)cc1Cl (stereo not drawn)	USP17 inh 66.8, USP30 inh 72.1
CC(C)CCNC(=O)C1(C)Cn2c(cc3ccccc32)C(=O)N1Cc1cccnc1 (stereo not drawn)	none
CN1c2ccccc2CN(C(=O)c2ccc(F)cc2)CC1Cc1ccccc1 (stereo not drawn)	none
CC(=O)c1cccc(NC(=O)C(C)OC(=O)c2cc3ccccc3[nH]2)c1 (stereo not drawn)	USP28 inh 35.9, USP17 inh 59.9, USP30 inh 44.5
Cc1sc(NC(=O)c2cccnc2)nc1-c1ccc2c(c1)NC(=O)CO2	none
Cc1noc(C)c1COc1cccc(C(=O)Nc2ccccc2)c1	none
O=C(NCc1ccc(F)cc1)c1ccc(-c2ccc(F)cc2)o1	none
O=c1ccc(-c2noc(Cc3cccc(Cl)c3)n2)c[nH]1	USP28 inh 68
COc1ccc(NC(=O)Cn2c(=O)n(CCCC(=O)NC3CCCC3)c(=O)c3cc(Cl)ccc32)c(OC)c1	USP30 inh 31.2
COc1cc(C2CCN(C(=O)Nc3ccccc3OC)CC2)on1	none
CC(O)(CS(=O)(=O)Cc1ccccc1)C(=O)Nc1cccc(C(F)(F)F)c1 (stereo not drawn)	none
CCOc1ccc2[nH]c3c(=O)n(CCc4ccc(OC)cc4)cnc3c2c1	USP17 inh 67
CCc1cc(=O)oc2cc(C)cc(OC(C)C(=O)N3CC[C@@]4(O)CCCC[C@H]4C3)c12 (stereo partly drawn)	none
Cc1ccn2c(=O)cc(COc3cccc(NC(=O)Nc4ccccc4)c3)nc2c1	none
Cc1nn2c(CNC(=O)c3cccc(C#N)c3)c(C)nc2s1	none
O=C(NCCOc1ccccc1F)[C@@H]1CCCN1C1=NS(=O)(=O)c2ccccc21	none
Cc1nc(NCc2ccccc2F)ncc1C(=O)N1CCN(c2ccccc2)CC1	none
O=C(NCCN1CCOCC1)c1ccc(-n2cccn2)c(C#Cc2cccnc2)c1	none
CCCCNC(=O)c1noc2ncnc(N3CCCC3)c12	none
O=C(N[C@H]1CCCc2ccccc21)c1cc(-c2ccco2)on1	USP17 inh 47
CCCCCCNc1ncnc2c1sc1nc(-c3ccccc3)c3c(c12)CC(C)(C)OC3	USP30 inh 31
Cc1ccc(NC(=O)CCc2nc(CSc3nnc(-c4cccc(C)c4)o3)no2)cc1	none
COc1ccc(-c2cc(C(C)=O)c(C)n2CCC(=O)Nc2ccc(C)cn2)cc1	none
CCCc1cc(=O)[nH]c(N=C(NC(=O)c2ccccc2)Nc2ccccc2)n1	none
COc1ccc(CCN2CC(=O)N3[C@H](Cc4c([nH]c5ccccc45)C3(C)C)C2=O)cc1OC	none
COc1cccc(OC)c1C(=O)Nc1ccc2c(c1)CN(C(C)=O)CC2	none
CN1C(=O)COc2ccccc2C/C=C/C[C@@H]2[C@H]1CCCN2C(=O)CCc1cccnc1	none
O=C(NCc1ccccc1)c1ccc2nn(CC(=O)N3CCc4ccccc4C3)c(=O)n2c1	none
CC1CCC2(C(=O)O)CCC3(C)C(=CCC4C5(C)CCC(O)C(C)(C)C5CCC43C)C2C1C (mixture of isomers)	USP30 inh 40.2
CCOc1cc(NC(=O)C2CC2)c(OCC)cc1NC(=O)c1cccs1	none
Cc1cc(NC(=O)Cn2c(=O)n(CCCC(=O)NC3CCCC3)c(=O)c3cc(Cl)ccc32)n[nH]1	none
Cc1cccc(CNC(=O)C2CCCN(S(=O)(=O)Cc3ccc(Cl)cc3)C2)c1 (stereo not drawn)	none
Cc1sc(NC(=O)C2(c3ccc(Cl)cc3)CCC2)nc1-c1ccc2c(c1)CCN2C(=O)C1CCCCC1	USP30 inh 31
COc1ccc(C(=O)N(Cc2ccccc2)C(C)(C)c2ccccc2)c(OC)c1	USP30 inh 44
CC(=O)N1CCc2cc(Br)cc(S(=O)(=O)NCc3ccc(F)cc3)c21	none
COc1ccc(C(=O)Nc2cc(-c3cccnc3)no2)c(OC)c1	none
Cc1cccc(NC(=O)Cn2c(N3CCCCC3)nc(C)cc2=O)c1	none
Cc1ccc(S(=O)(=O)NCc2cnc(C3CCCCO3)nc2)cc1 (stereo not drawn)	none
